The values below come from PubChem BioAssay AID2185 (Vanderbilt High Throughput Screening Facility, 2009).

The target in the test is Metabotropic glutamate receptor 4 (Rattus norvegicus) (UniProt P31423). Nature of the test: PubChem AID 2185. Particulars: HEK/GIRK cells expressing rat mGluR4, thallium flux PAM; stronger effect = higher value.

Entries with a potency or affinity are not part of this list. Values without a mark were called inactive. No rule for the calls is given here.

Chain of Metabotropic glutamate receptor 4 (Rattus norvegicus) (P31423 whole entry, looked up): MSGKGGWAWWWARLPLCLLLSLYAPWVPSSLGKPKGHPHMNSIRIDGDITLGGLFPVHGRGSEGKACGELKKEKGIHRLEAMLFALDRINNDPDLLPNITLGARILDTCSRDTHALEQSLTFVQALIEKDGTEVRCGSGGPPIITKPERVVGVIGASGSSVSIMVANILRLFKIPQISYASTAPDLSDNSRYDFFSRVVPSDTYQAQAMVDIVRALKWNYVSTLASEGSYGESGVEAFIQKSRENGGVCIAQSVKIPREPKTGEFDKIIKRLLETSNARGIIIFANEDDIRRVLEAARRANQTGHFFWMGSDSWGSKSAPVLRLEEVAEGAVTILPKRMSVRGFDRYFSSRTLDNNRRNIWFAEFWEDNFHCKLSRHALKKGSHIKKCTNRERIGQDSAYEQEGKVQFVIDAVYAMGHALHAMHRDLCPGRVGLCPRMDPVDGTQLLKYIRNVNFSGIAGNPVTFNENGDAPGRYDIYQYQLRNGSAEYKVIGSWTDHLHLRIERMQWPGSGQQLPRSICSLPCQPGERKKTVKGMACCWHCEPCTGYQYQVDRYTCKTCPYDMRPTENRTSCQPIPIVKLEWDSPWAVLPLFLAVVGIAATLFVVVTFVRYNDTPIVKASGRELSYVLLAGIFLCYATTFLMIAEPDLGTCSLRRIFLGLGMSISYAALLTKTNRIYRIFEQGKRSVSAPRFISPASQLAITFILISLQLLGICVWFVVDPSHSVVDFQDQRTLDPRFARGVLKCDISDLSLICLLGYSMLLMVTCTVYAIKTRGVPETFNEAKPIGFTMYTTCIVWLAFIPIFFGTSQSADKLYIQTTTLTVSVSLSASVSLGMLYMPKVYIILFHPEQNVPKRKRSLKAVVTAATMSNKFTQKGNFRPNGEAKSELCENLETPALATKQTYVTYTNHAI

Regarding `COc1cc(NC(=O)c2ccccn2)ncn1`, the % glutamate max is 25.5%.

With `O=C(Nc1ccc(N2CCCS2(=O)=O)cc1)c1ccccn1`, the % glutamate max is 30.1%.

On to `O=C(Nc1cccc(C(F)(F)F)n1)c1ccccn1`, for which the % glutamate max is 25.1%.
